Test results from the supplement of paper PMC6522484.
± gives the standard deviation of the averaged measurements.

Experiments:
[1] = system: DLD1; assay: cell viability (CellTiter-Glo) relative to plate median (fraction of plate median); higher = more viable cells; details: 10 µM, treatment time 24 h
How it was run: (§1)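 Colorectal cancer cell lines carrying stably transduced lentiviral TCF/Wnt firefly luciferase reporters (7TFP or TCF4/Wnt) were plated in 384-well plates and treated 24 h later with kinase inhibitor library compounds at a final 10 µM for 24 h. Firefly luciferase or CellTiterGlo luminescence was read on parallel plates with a Tecan F500 reader. Signals were normalised per well to the plate median in webcellHTS2 (additive, no log transformation), and values are the mean of two independent replicates.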

[2] = system: HCT116; assay: as above; details: 10 µM; treatment time 24 h; reporter: TCF4/Wnt
How it was run: as §1

[3] = system: SW480; assay: as above; details: 10 µM; treatment time 24 h; reporter: 7TFP
How it was run: as §1

[4] = system: DLD1; assay: TCF/Wnt firefly luciferase reporter signal relative to plate median (fraction of plate median); higher = higher Wnt reporter signal; details: 10 µM, treatment time 24 h
How it was run: as §1

[5] = system: HCT116; assay: as above; details: 10 µM; treatment time 24 h; reporter: TCF4/Wnt
How it was run: as §1

[6] = system: SW480; assay: as above; details: 10 µM; treatment time 24 h; reporter: 7TFP
How it was run: as §1

[7] = system: DLD1; assay: cell viability (CellTiter-Glo) relative to plate median (fraction of plate median); higher = more viable cells; details: 5 µM; treatment time 24 h; reporter: 7TFP
How it was run: (§2)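 Library compounds were added at a final concentration of 5 µM for 24 h to colorectal cancer cells stably transduced with a lentiviral TCF/Wnt firefly luciferase reporter. Reported values are firefly luciferase or CellTiterGlo luminescence, normalised per well to the plate median. Each value averages two independent replicates.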

[8] = system: HCT116; assay: as above; details: 5 µM; treatment time 24 h; reporter: TCF4/Wnt
How it was run: as §2

[9] = system: SW480; assay: as above; details: 5 µM; treatment time 24 h; reporter: 7TFP
How it was run: as §2

[10] = system: DLD1; assay: TCF/Wnt firefly luciferase reporter signal relative to plate median (fraction of plate median); higher = higher Wnt reporter signal; details: 5 µM; treatment time 24 h; reporter: 7TFP
How it was run: as §2

[11] = system: SW480; assay: as above; details: 5 µM; treatment time 24 h; reporter: 7TFP
How it was run: as §2

SMILES | cell viability ([1]; reporter: 7TFP) | cell viability ([1]; reporter: TCF4/Wnt) | cell viability [2] | cell viability [3] | TCF/Wnt firefly luciferase reporter signal ([4]; reporter: 7TFP) | TCF/Wnt firefly luciferase reporter signal ([4]; reporter: TCF4/Wnt) | TCF/Wnt firefly luciferase reporter signal [5] | TCF/Wnt firefly luciferase reporter signal [6] | cell viability [7] | cell viability [8] | cell viability [9] | TCF/Wnt firefly luciferase reporter signal [10] | TCF/Wnt firefly luciferase reporter signal [11]
NC1(Cc2ccc(Cl)cc2)CCN(c2ncnc3[nH]ccc23)CC1 | 1.18 ± 0.05 | 1.105 ± 0.0071 | 0.787 ± 0.073 | 1.02 ± 0.035 | 1.03 ± 0.045 | 0.886 ± 0.078 | 1.02 ± 0.32 | 1.01 ± 0.11 | – | – | – | – | –
C#Cc1cccc(Nc2ncnc3cc(OCCOC)c(OCCO)cc23)c1 [OSI-420 (Desmethyl Erlotinib)] | 0.993 ± 0.038 | 0.954 ± 0.011 | 1.075 ± 0.0071 | 0.987 ± 0.047 | 0.826 ± 0.023 | 0.927 ± 0.12 | 0.465 ± 0.3 | 0.668 ± 0.39 | – | – | – | – | –
COc1cc2ncnc(Nc3ccc(F)c(Cl)c3)c2cc1NC(=O)/C=C/CN1CCCCC1 | 0.875 ± 0.16 | 1 ± 0.12 | 0.993 ± 0.024 | 1.16 ± 0.16 | 0.615 ± 0.035 | 0.531 ± 0.092 | 0.548 ± 0.0014 | 0.935 ± 0.071 | – | – | – | – | –
Oc1ccc(-c2nc(-c3ccc(F)cc3)c(-c3ccncc3)[nH]2)cc1 | 1.08 ± 0.064 | 1.04 ± 0.014 | 1.14 ± 0.021 | 0.916 ± 0.013 | 0.747 ± 0.27 | 0.85 ± 0.04 | 1.05 ± 0.035 | 0.792 ± 0.15 | – | – | – | – | –
Nc1nc(N)c2nc(-c3cccc(O)c3)c(-c3cccc(O)c3)nc2n1 | 1.06 ± 0.035 | 1.02 ± 0.029 | 1.22 ± 0.035 | 0.959 ± 0.025 | 1.08 ± 0.071 | 1.17 ± 0.057 | 1.23 ± 0.11 | 1.04 ± 0.14 | – | – | – | – | –
CC(C)(C)c1cnc(CSc2cnc(NC(=O)C3CCNCC3)s2)o1 | 1.09 ± 0.12 | 1.06 ± 0.23 | 0.786 ± 0.17 | 1.3 ± 0.099 | 0.462 ± 0.047 | 1.06 ± 0.92 | 0.228 ± 0.0071 | 0.84 ± 0.025 | – | – | – | – | –
CCOc1cc2ncc(C#N)c(Nc3ccc(F)c(Cl)c3)c2cc1NC(=O)/C=C/CN(C)C [Pelitinib (EKB-569)] | 1.02 | 0.875 ± 0.081 | 0.878 ± 0.021 | 1.28 ± 0.14 | 0.837 ± 0.16 | 1.01 ± 0.17 | 0.668 ± 0.071 | 1.08 ± 0.021 | – | – | – | – | –
O=C1NC(=O)/C(=C\c2ccc3nccnc3c2)S1 | 1 ± 0.038 | 1.04 ± 0.063 | 1.04 ± 0.042 | 0.854 ± 0.055 | 1.38 ± 0.05 | 1.48 ± 0.021 | 1.96 ± 0.18 | 1.3 ± 0.33 | – | – | – | – | –
Nc1ncnc2c1c(-c1cnc3[nH]ccc3c1)nn2C1CCCC1 | 0.8 ± 0.14 | 0.862 ± 0.063 | 0.489 ± 0.15 | 0.967 ± 0.15 | 0.322 ± 0.033 | 0.51 ± 0.084 | 0.21 ± 0.035 | 0.562 ± 0.064 | – | – | – | – | –
CCc1cnn2c(NCc3ccc[n+]([O-])c3)cc(N3CCCC[C@H]3CCO)nc12 | 0.985 ± 0.13 | 1.06 ± 0.021 | 0.809 ± 0.27 | 1.34 ± 0.042 | 0.462 ± 0.029 | 0.304 ± 0.03 | 0.128 ± 0.063 | 0.61 ± 0.33 | – | – | – | – | –
CCS(=O)(=O)N1CC(CC#N)(n2cc(-c3ncnc4[nH]ccc34)cn2)C1 | 1.025 ± 0.0071 | 1.02 ± 0.021 | 1.22 ± 0.092 | 0.943 ± 0.0014 | 1.09 ± 0.16 | 0.764 ± 0.18 | 0.974 ± 0.11 | 0.985 ± 0.021 | – | – | – | – | –
O=C(Nc1ccc(OC(F)(F)F)cc1)c1sccc1NCc1ccnc2ccccc12 | 1.01 ± 0.023 | 0.924 ± 0.025 | 1.21 ± 0.035 | 0.971 ± 0.13 | 1.08 ± 0.15 | 0.97 ± 0.085 | 0.842 ± 0.62 | 0.864 ± 0.48 | – | – | – | – | –
CCCCOc1c(C(=O)c2c(F)cc(C)cc2F)c[nH]c2nncc1-2 | 1.075 ± 0.0071 | 1.02 | 1.13 ± 0.085 | 0.862 ± 0.067 | 0.489 ± 0.005 | 0.617 ± 0.071 | 0.879 ± 0.098 | 0.391 ± 0.12 | – | – | – | – | –
Cc1nc(NC(=O)N2CCC[C@H]2C(N)=O)sc1-c1ccnc(C(C)(C)C(F)(F)F)c1 | 0.977 ± 0.047 | 0.996 ± 0.034 | 0.938 ± 0.1 | 1.09 ± 0.028 | 0.558 ± 0.062 | 0.711 ± 0.13 | 0.985 ± 0.13 | 0.791 ± 0.024 | – | – | – | – | –
CN(C[C@@H]1COCCO1)S(=O)(=O)Nc1ccc2ccc3ncc(-c4cnn(C)c4)cc3c(=O)c2c1 | 0.907 ± 0.053 | 0.888 ± 0.044 | 0.926 ± 0.15 | 0.9835 ± 0.0064 | 0.96 ± 0.1 | 1.07 ± 0.035 | 0.972 ± 0.39 | 1.02 ± 0.36 | – | – | – | – | –
O=C(NOC[C@H](O)CO)c1ccc(F)c(F)c1Nc1ccc(I)cc1F | 1.25 ± 0.064 | 1.05 ± 0.014 | 0.907 ± 0.058 | 1.11 ± 0.028 | 1.62 ± 0.17 | 1.28 ± 0.26 | 1.06 ± 0.028 | 1.75 ± 0.092 | 1.1 ± 0.064 | 0.895 ± 0.05 | 1.03 ± 0.05 | 1.34 ± 0.22 | 1.47 ± 0.071
O=C1Nc2ccccc2/C1=C1/Nc2ccccc2C1=O [Indirubin] | 0.941 ± 0.044 | 0.819 ± 0.025 | 1.09 ± 0.13 | 0.862 ± 0.034 | 1.44 ± 0.057 | 1.2 ± 0.31 | 0.935 ± 0.054 | 1.08 ± 0.042 | – | – | – | – | –
CNC(=O)c1ccc(-c2cnc3ncc(Cc4ccc5ncccc5c4)n3n2)cc1F | 0.987 ± 0.089 | 0.931 ± 0.043 | 1.22 ± 0.2 | 0.8805 ± 0.0064 | 1.07 ± 0.078 | 1.14 ± 0.16 | 0.899 ± 0.02 | 0.652 ± 0.26 | – | – | – | – | –
Cc1nc(Nc2ncc(C(=O)Nc3c(C)cccc3Cl)s2)cc(N2CCN(CCO)CC2)n1 | 0.774 ± 0.11 | 0.898 ± 0.13 | 1.01 ± 0.035 | 1.06 ± 0.071 | 0.54 ± 0.063 | 0.487 ± 0.031 | 0.706 ± 0.078 | 0.615 ± 0.07 | – | – | – | – | –
CC[C@@H]1C(=O)N(C)c2cnc(Nc3ccc(C(=O)N[C@H]4CC[C@H](N5CCN(CC6CC6)CC5)CC4)cc3OC)nc2N1C(C)C [BI6727 (Volasertib)] | 0.744 ± 0.32 | 0.894 ± 0.071 | 0.554 ± 0.18 | 0.995 ± 0.16 | 1.68 ± 0.18 | 1.98 ± 0.49 | 0.866 ± 0.0085 | 1.39 ± 0.27 | – | – | – | – | –
COc1ccc(COc2cc3oc(=O)c4cc(C(C)O)ccc4c3cc2OC)cc1 (stereo not drawn) [Palomid 529] | 1.08 ± 0.028 | 1.09 ± 0.021 | 1.12 ± 0.092 | 0.877 ± 0.044 | 1.1 ± 0.021 | 1.16 ± 0.099 | 1.2 ± 0.37 | 1.07 ± 0.099 | – | – | – | – | –
